This is an account of results in PubChem BioAssay (NCI).

SMILES strings stand for the structures. The panel holds about 83,000 compounds, 20% with a hit somewhere; the sample as a whole holds those more often.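 Cells were grown in 96-well plates and exposed to the test compound at a single concentration for 48 hours; results are reported as percent growth, with values below 10 considered active.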 Unmarked numbers belong to inactive results. Activity calls are given as the source filed them.

What all share (assay): NCI-60 one-dose screen, 48 h (100 = growth as untreated, 0 = no growth, -100 = all killed)
Experiment [1] deals with SK-MEL-2 melanoma. As to conditions: 10 µM unless noted.
Experiment [2] relates to EKVX NSCLC. As to conditions: 10 µM unless noted.
In experiment [3] the test system is SN12C renal. As to conditions: 10 µM unless noted.
The subject of experiment [4] is UO-31 renal. As to conditions: 10 µM unless noted.
The subject of experiment [5] is TK-10 renal. As to conditions: 10 µM unless noted.
Experiment [6] concerns ACHN renal. As to conditions: 10 µM unless noted.
In experiment [7] the test system is CAKI-1 renal. As to conditions: 10 µM unless noted.
Experiment [8] deals with A498 renal. As to conditions: 10 µM unless noted.
For experiment [9], the system named is CCRF-CEM leukemia. As to conditions: 10 µM unless noted.
Experiment [10] relates to MOLT-4 leukemia. As to conditions: 10 µM unless noted.
The test system of experiment [11] is SR leukemia. As to conditions: 10 µM unless noted.
The test system of experiment [12] is RPMI-8226 leukemia. As to conditions: 10 µM unless noted.
The subject of experiment [13] is OVCAR-8 ovarian. As to conditions: 10 µM unless noted.
The test system of experiment [14] is OVCAR-5 ovarian. As to conditions: 10 µM unless noted.
In experiment [15] the test system is OVCAR-4 ovarian. As to conditions: 10 µM.
The test system of experiment [16] is SK-OV-3 ovarian. As to conditions: 10 µM unless noted.
Experiment [17] deals with IGROV1 ovarian. As to conditions: 10 µM unless noted.
Experiment [18] has as its system OVCAR-3 ovarian. As to conditions: 10 µM unless noted.
Experiment [19] relates to HS 578T breast. As to conditions: 10 µM unless noted.
Experiment [20] deals with NCI/ADR-RES ovarian. As to conditions: 10 µM unless noted.

As for `Cc1cc(C)c(O)c(CNCCCNCc2cc(C)cc(C)c2O)c1`, the growth in [1] is 88.5%; in experiment [2], 75%; in experiment [3], 73.4%; in experiment [4], 28.2%; in [5], 77%; in experiment [6], 73.6%. Further, the growth in [7] was 62.1%; in experiment [8] it was 47%; in experiment [9], 68.4%; in [10], 67.5%; in experiment [11] it was -30.5% (active); in experiment [12] it was 28.5%. Further, the growth was 82.2% in experiment [13]; 74.6% in [14]; 88.3% in [15]; 89.3% in experiment [16]; 62% in experiment [17]; 77% in experiment [18]. The growth was 11.2% in [19] and 72.5% in experiment [20].

As for `O=C(OCc1ccc2c(Cl)cc(Cl)c(O)c2n1)N1CCNCC1`, the growth is 59.1% in experiment [1]; 33.1% in [2]; 32% in experiment [3]; 15.3% in experiment [4]; 52.1% in experiment [5]; 14% in [6]. Besides, the growth is 27% in experiment [7]; 24.3% in [8]; 26.1% in experiment [9]; 33.5% in experiment [10]; 14.5% in experiment [11]; 44.2% in [12]. In addition, the growth is 28.7% in [13]; 55.5% in experiment [14]; 23.4% in experiment [15]; 40.9% in experiment [16]; 34.8% in [17]; 33.8% in experiment [18]. The growth in experiment [19] is 53.4%; in [20], 9.22% (active).

`c1nc(N2CCOCC2)c2[nH]ccc2n1`: the growth is 96% in experiment [1]; 103% in [2]; 104% in [3]; 87.6% in experiment [4]; 95.3% in experiment [5]; 109% in experiment [6]. The growth is 103% in experiment [7]; 96.3% in [8]; 107% in experiment [9]; 94% in experiment [10]; 92% in [11]; 94.1% in [12]. In addition, the growth in experiment [13] is 106%; in [14] it was 116%; in [15], 106%; in experiment [16] it was 110%; in [17], 112%; in [18], 118%. For the same compound, the growth in [19] was 96.7%.

As to `CC(C)C1=NOC(=O)C1=Cc1cn(-c2ccccc2)nc1-c1ccc(Cl)cc1`, the growth in [1] was 85.6%; in experiment [2], 98.5%; in experiment [3], 78.2%; in experiment [4] it was 71.4%; in experiment [5], 83.3%; in experiment [6], 82.6%. The growth in experiment [7] was 65.8%; in experiment [8], 91.4%; in experiment [9] it was 4.95% (active); in experiment [10], -4.85% (active); in experiment [11], -22% (active); in experiment [12] it was -28.5% (active). Further, the growth is 79.2% in experiment [13]; 99.1% in [14]; 98.2% in experiment [15]; 106% in experiment [16]; 79.6% in experiment [17]; 86.2% in experiment [18]. Further, the growth is 77.4% in experiment [19] and 91.7% in experiment [20].

Take `Cn1ncc2c(Nc3ccc(O)cc3)nc(Cl)nc21`: the growth was 106% in experiment [1]; 87.8% in [2]; 96.8% in [3]; 84% in experiment [4]; 102% in [5]; 88% in experiment [6]. The growth in [7] is 92.9%; in experiment [8], 111%; in experiment [9] it was 92.1%; in experiment [10], 94.2%; in experiment [11] it was 75.3%; in experiment [12] it was 79.4%. Further, the growth in experiment [13] was 104%; in experiment [14], 105%; in experiment [15], 105%; in [16], 105%; in experiment [17], 92.9%; in [18], 117%. Moreover, the growth in [19] was 102%; in experiment [20], 97.3%.

For the compound `CC(C)C1=NOC(=O)C1=Cc1cn(-c2ccccc2)nc1-c1ccccc1`, the growth in [1] is 99.2%; in experiment [2], 99.3%; in experiment [3], 79.2%; in experiment [4], 70.2%; in experiment [5] it was 82.3%; in [6], 84.5%. The growth was 57.7% in experiment [7]; 93.6% in experiment [8]; 8.48% (active) in [9]; 7.72% (active) in experiment [10]; -26.9% (active) in experiment [11]; -16.2% (active) in experiment [12]. Further, the growth is 59.8% in experiment [13]; 102% in experiment [14]; 95.4% in experiment [15]; 112% in experiment [16]; 67.5% in experiment [17]; 88.4% in [18]. The figures for the growth in experiment [19] and in experiment [20] were 64% and 94.6%, respectively.

Consider `O=C(CCCCCCSc1nc(-c2ccc(Cl)cc2)cc(-c2ccc(Cl)cc2)n1)NO`, for which the growth was 92.7% in experiment [1]; 50.9% in [2]; 26.1% in experiment [3]; 8.29% (active) in experiment [4]; 30.7% in [5]; 15.5% in experiment [6]. Also, the growth was 13.4% in experiment [7]; 81.8% in experiment [8]; 5.2% (active) in experiment [9]; 11.4% in experiment [10]; 5.47% (active) in experiment [11]; 34.9% in experiment [12]. Further, the growth in experiment [13] was 20.5%; in experiment [14], 39.4%; in experiment [15] it was 35.9%; in experiment [16], 17.4%; in experiment [17], 27.6%; in [18], 22.9%. The growth was 69.5% in experiment [19] and 3.91% (active) in [20].

With `Cc1nc(Cl)c2c(n1)N(C)c1ccc(Cl)cc1C(C)C2` (centres undefined), the growth in experiment [1] is 96.1%; in experiment [2], 75%; in experiment [3] it was 86.6%; in experiment [4], 70.9%; in experiment [5] it was 92.9%; in experiment [6], 91.7%. For the same compound, the growth in experiment [7] was 78.8%; in experiment [8] it was 81.5%; in experiment [9], 90.3%; in [10] it was 80.6%; in experiment [11], 83.2%; in experiment [12] it was 66.8%. In addition, the growth in experiment [13] is 95.9%; in experiment [14] it was 101%; in [15], 83%; in [16], 86.3%; in [17], 92.7%; in experiment [18], 98.7%. Further, the growth is 42.5% in [19] and 95.8% in experiment [20].
